Source: PubChem BioAssay (NCATS)
Results filed as inconclusive are left out. The source made the active and inactive calls. Calls come from the whole dose curve; as a rule, active = well fitted inhibition curve with a large enough effect; inconclusive = small, poorly fitted or top-dose-only effect; inactive = flat fitted curve, though single readings scatter.

System: CRL-7250
Assay: qHTS assay to identify novel small-molecules to repurpose for Merkel cell carcinoma treatment (AID 1296009); note: nearly all actives have a fitted effect of over 60% in size
Conditions: MCC and control cell lines, CellTiter-Glo viability, 72 h; series mostly up to 92 µM; activity change, negative = cytotoxicity: at the top concentration
Procedure, shortened: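 Dose-response viability screen; 72 hr exposure at 37 degree celsius; CellTiter-Glo added, 10 min room temperature, luminescence read; RLUs scaled between no-cell and DMSO wells.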

With `CC(/C=C/C1(O)C(C)(C)CC(O)CC1(C)O)OC1OC(CO)C(O)C(O)C1O` (stereo not drawn) as the compound, how does the “outcome” value read?
The value was “inactive [at 17.4 µM]”.

`C=C1[C@H]2[C@H](O[C@@H]3O[C@H](COC(=O)/C=C/c4cc(OC)c(O)c(OC)c4)[C@@H](O)[C@H](O)[C@H]3O)OC=C(C(=O)O)[C@H]2C[C@@H]1O` was tested. Which “outcome” value did it give?
Its value is “inactive [at 17.4 µM]”.

For `Cc1cc(Nc2nc(NC(C)c3ncc(F)cn3)ncc2Cl)n[nH]1` (stereo not drawn), which “outcome” value is on record?
The value was “inactive”.

How did the “outcome” value turn out when `C=C[C@]1(C)C=C2CCC3C(C)(CCC[C@@]3(C)C(=O)O)C2CC1` (stereo partly drawn) was run?
The value was “inactive”.

For `COC1CCCC/C(C)=C/C2C=C(C)C(C)C3C(CC(C)C)NC(=O)C23C(=O)C1` (stereo not drawn), which “outcome” value is on record?
The value was “inactive [at 17.4 µM]”.

With `C/C=C(\C)C(=O)OC1CC2C(CC=C3CC(OC4CC(OC)C(OC5CC(OC)C(OC6CC(OC)C(OC7CC(OC)C(OC8CC(OC)C(OC9OC(CO)C(O)C(O)C9O)C(C)O8)C(C)O7)C(C)O6)C(C)O5)C(C)O4)CCC32C)C2(O)CCC(C(C)=O)C12C` (stereo not drawn) as the compound, how does the outcome read?
The outcome was “inactive [at 9.27 µM]”.

How did the “outcome” value turn out when `C[C@H]1CCN2C[C@]34C[C@@]5(C(=O)Nc6c5ccc5c6OC=CC(C)(C)O5)C(C)(C)C3C[C@]12C(=O)N4C` (stereo partly drawn) was run?
The value was “inactive [at 17.4 µM]”.

`CC[C@H](C)[C@H](NC(=O)[C@H](Cc1ccc(O)cc1)NC(=O)[C@@H](N)C(C)C)C(=O)N[C@@H](Cc1cnc[nH]1)C(=O)N1CCC[C@H]1C(=O)N[C@@H](Cc1ccccc1)C(=O)O` was tested. Which outcome did it give?
The outcome was “inactive [at 4.96 µM]”.

For `C[C@H]1CC[C@@H]2N(C1)C[C@@H]1[C@H]([C@@H](O)[C@H](O)[C@]3(O)[C@H]1C[C@@]14OC5(O)[C@@H](C[C@@H](O)[C@@H]31)[C@]4(C)CC[C@@H]5O)[C@]2(C)O`, which “outcome” value is on record?
The value was “inactive [at 17.4 µM]”.

How did the “outcome” value turn out when `C[C@H]1CC[C@@]2(OC1)O[C@H]1CC3C4CC[C@H]5C[C@@H](O)CC[C@]5(C)C4=CC(=O)[C@]3(C)[C@H]1[C@@H]2C` (stereo partly drawn) was run?
The value was “inactive [at 17.4 µM]”.

With `COC(=O)[C@@H](NC(=O)[C@H](CC(C)C)NC(=O)N(Cc1ccccc1)C[C@@H](O)[C@H](Cc1ccccc1)NC(=O)OC(C)(C)C)C(C)C` as the compound, how does the outcome read?
The outcome was “inactive [at 9.27 µM]”.

With `O=S(=O)(c1ccccc1)N(CC(F)(F)F)c1ccc(C(O)(C(F)(F)F)C(F)(F)F)cc1` as the compound, how does the “outcome” value read?
Its value is “inactive”.

For `C[C@]1(O)CC[C@@H]2C(C(=O)O)=CO[C@@H](O[C@@H]3O[C@H](COC(=O)/C=C/c4ccc(O)c(O)c4)[C@@H](O)[C@H](O)[C@H]3O)[C@@H]21`, which “outcome” value is on record?
Its value is “inactive [at 17.4 µM]”.

`C=C(C)[C@@H](C)[C@H]1O[C@]23C[C@]4(CO2)C(CCC2[C@@]5(C)CC[C@H](O[C@@H]6OC[C@H](O)[C@H](O[C@@H]7O[C@H](CO)[C@@H](O)[C@H](O)[C@H]7O)[C@H]6O[C@@H]6O[C@@H](CO)[C@H](O)[C@H]6O)C(C)(C)C5CC[C@]24C)C3[C@@](C)(O)[C@@H]1OC(C)=O` (stereo partly drawn) was tested. Which outcome did it give?
Its outcome is “inactive [at 9.27 µM]”.

For `C/C=C(\C)C(=O)OC[C@H]1O[C@@H](O[C@H]2[C@@H](O[C@H]3O[C@H](CO)[C@@H](O)[C@H](O)[C@H]3O[C@@H]3O[C@H](CO)[C@@H](O)[C@H](O)[C@H]3O)O[C@H](COC(=O)/C(C)=C/C)[C@@H](O)[C@@H]2O)[C@H](O)[C@@H](O)[C@@H]1O`, which outcome is on record?
Its outcome is “inactive [at 9.27 µM]”.

Which “outcome” value does the source give for `COc1cc(C(=O)OC[C@@]2(O)CO[C@@H](O[C@H]3[C@H](Oc4ccc(O)cc4)O[C@H](CO)[C@@H](O)[C@@H]3O)[C@@H]2O)cc(OC)c1O` here?
The value was “inactive [at 17.4 µM]”.

With `CC1(C)CC[C@]2(C(=O)O)CC[C@]3(C)C(=CCC4[C@@]5(C)C[C@H](O)[C@H](O[C@@H]6OC[C@H](O)[C@H](O)[C@H]6O)[C@@](C)(CO)C5CC[C@]43C)[C@@H]2C1` (stereo partly drawn) as the compound, how does the “outcome” value read?
The value was “inactive [at 17.4 µM]”.

With `CN1CCc2cc3c(cc2C(=O)Cc2cc4c(cc2C1)OCO4)OCO3` as the compound, how does the “outcome” value read?
Its value is “inactive”.

How did the “outcome” value turn out when `CC1CCC2(C(=O)OC3OC(CO)C(O)C(O)C3O)CCC3(C)C(=CCC4C5(C)CCC(O)C(C)(CO)C5CCC43C)C2C1(C)O` (stereo not drawn) was run?
Its value is “inactive [at 17.4 µM]”.

How did the “outcome” value turn out when `CCC(C)/C=C(C)/C=C/C1=CC2=C(Cl)C(=O)C(C)(OC(C)=O)C(=O)C2=CN1CCCC(=O)O` (stereo not drawn) was run?
Its value is “inactive [at 17.4 µM]”.

For `CC(=O)C1=C(O)C=C2Oc3c(C(C)=O)c(O)c(C)c(O)c3[C@]2(C)C1=O`, which “outcome” value is on record?
The value was “inactive”.

How did the outcome turn out when `CCC/C=C/C(=O)O[C@H]1CC(C)(C)CC2[C@@]13[C@H](O)C[C@]1(C)[C@@]2(CCC2[C@@]4(C)CC[C@H](O[C@@H]5O[C@H](C(=O)O)[C@@H](O)[C@H](O[C@@H]6O[C@H](CO)[C@H](O)[C@H](O)[C@H]6O[C@@H]6O[C@@H](C)[C@H](O)[C@@H](O)[C@H]6O[C@@H]6OC[C@](O)(CO)[C@H]6O)[C@H]5O[C@@H]5O[C@H](CO)[C@H](O)[C@H](O)[C@H]5O)C(C)(C)C4CC[C@]21C)O[C@H]3O` (stereo partly drawn) was run?
Its outcome is “inactive [at 9.27 µM]”.

`CC1(C(=O)O)CCCC2(C)C3CCC4CC3(CCC12)CC4C(=O)O` (stereo not drawn) was tested. Which “outcome” value did it give?
Its value is “inactive”.

For `CCc1nnc(NS(=O)(=O)c2ccc(NC(=S)NC(=O)/C=C/c3ccc(F)cc3)cc2)s1`, which “outcome” value is on record?
Its value is “inactive”.

Which “outcome” value does the source give for `C=C[C@H]1[C@H](O[C@@H]2O[C@H](CO)[C@@H](O)[C@H](O)[C@H]2O)OC=C2C(=O)N3Cc4c([nH]c5ccccc5c4=O)[C@@H]3C[C@H]21` here?
The value was “inactive [at 17.4 µM]”.

`CC1(C=O)CCCC2(C)C1CCC13CC(CO)C(CCC12)C3` (stereo not drawn) was tested. Which “outcome” value did it give?
The value was “inactive”.

Which “outcome” value does the source give for `NS(=O)(=O)c1ccc(NC(=O)Nc2ccc(F)cc2)cc1` here?
The value was “inactive”.

Which “outcome” value does the source give for `C/C=C(\C)C(=O)O[C@H]1[C@@H](O[C@]2(COC(=O)CC(C)C)O[C@H](COC(=O)C(C)C)[C@@H](OC(C)=O)[C@@H]2O)O[C@H](COC(C)=O)[C@@H](O)[C@@H]1O` here?
The value was “inactive [at 17.4 µM]”.
